From PubChem
This is a sample that favours compounds with a hit; in the whole collection about 1.2% have one here.
RGS8-Gao – human RGS8-Galphao interaction regulation | multiplexed bead flow cytometry, RGS8-Galphao binding; actives lie on both sides | response (percent of control binding), % at 10 µM | hit rate 0.34% among 220,000; in the data active means response below about 60% or above about 140%; inactive means in between;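 further: Galphao activated as the GDP aluminium fluoride complex binding bead-coupled RGS8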
Target sequence (P09471 whole entry, looked up): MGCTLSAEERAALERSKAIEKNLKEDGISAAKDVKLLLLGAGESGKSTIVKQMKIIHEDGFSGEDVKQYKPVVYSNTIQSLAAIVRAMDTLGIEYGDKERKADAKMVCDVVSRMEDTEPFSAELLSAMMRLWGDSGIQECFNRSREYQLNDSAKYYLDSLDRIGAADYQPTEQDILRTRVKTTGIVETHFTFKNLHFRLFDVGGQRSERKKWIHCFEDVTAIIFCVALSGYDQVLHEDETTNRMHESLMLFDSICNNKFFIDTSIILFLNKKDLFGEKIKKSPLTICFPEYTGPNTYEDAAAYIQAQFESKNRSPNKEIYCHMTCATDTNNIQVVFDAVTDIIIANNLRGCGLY
RGS7-Gao – human RGS7-Galphao interaction regulation; P09471; Multiplexed bead flow cytometry, RGS7-Galphao binding; actives lie on both sides; binding response (% of control), % at 10 µM; hit rate 0.35% among 220,000; AID 1439; in the data active means binding response below about 49% or above about 150%; inconclusive means no clear call, values can overlap the other calls; inactive means in between;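 further: fluorescent Galphao held in activated GDP-AlF4 state binding bead-coupled RGS7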
Avidin fluor – compound fluoresces at 488/530 nm on avidin beads. hit rate 0.38% among 220,000. compound fluorescence 488/530 nm, flow cytometry; active compounds read high. AID 1775. fluorescence (KMESF) at 10 µM; in the data active means fluorescence above about 47
RGS16-Gao HTS – modulates binding between human RGS16 and Galphao. O15492+P09471. bead-based flow cytometry RGS16-Galphao binding, fluorescence; actives lie on both sides. binding response (% of control), % at 10 µM. hit rate 0.38% among 220,000. AID 1441; call rule not given here;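 further: Galphao activated by GDP with aluminum fluoride before binding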
Target sequence (O15492 whole entry, looked up): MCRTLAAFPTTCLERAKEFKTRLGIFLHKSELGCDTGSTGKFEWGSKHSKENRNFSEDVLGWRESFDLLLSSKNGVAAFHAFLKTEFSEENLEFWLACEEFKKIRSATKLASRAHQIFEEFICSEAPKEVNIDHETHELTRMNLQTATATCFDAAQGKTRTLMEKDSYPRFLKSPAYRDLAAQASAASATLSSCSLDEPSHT
Target sequence (P09471 whole entry, looked up): as the sequence (P09471 whole entry, looked up) above
RGS4-Gao reg – human RGS4-Galphao interaction regulation; P09471; Multiplexed bead flow cytometry, RGS4-Galphao binding; actives lie on both sides; binding response (% of control), % at 10 µM; hit rate 0.33% among 220,000; in the data active means binding response below about 49% or above about 150%; inactive means in between;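 further: fluorescent Galphao activated with aluminum fluoride binding bead-coupled RGS4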
GSH bead fluor – GSH bead compound fluorescence profile; hit rate 0.25% among 190,000; AID 1776; GSH beads flow cytometry, compound fluorescence 488/530 nm; active compounds read high; fluorescence (KMESF) at 10 µM; in the data active means fluorescence above about 89;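 further: glutathione beads carrying GST-tagged Bcl family fusion proteins plus one bare bead set; values are compound well signal with DMSO vehicle wells as background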
An asterisk follows results filed as active; [ ] = another dose, or the depositor's remark.

`O=C(Nc1ccc2c(c1)OCCO2)C1CCCN1S(=O)(=O)c1ccc(Cl)cc1` (stereo unspecified) gave RGS8-Gao 101, RGS7-Gao 101, Avidin fluor 7, RGS16-Gao HTS 101, RGS4-Gao reg 99 and GSH bead fluor 261*.
For CCOC(=O)c1cc(-c2ccc(OC)cc2)nc2c1c(C)nn2CCC#N the results were RGS8-Gao 100, RGS7-Gao 105, Avidin fluor 56*, RGS16-Gao HTS 101, RGS4-Gao reg 103 and GSH bead fluor 11.
`COC(=O)C1=C(C)NC(=O)C1(NC(=O)CN1CCCC1=O)C(F)(F)F` (stereo unspecified) gave RGS8-Gao 101, RGS7-Gao 110, Avidin fluor 55*, RGS16-Gao HTS 103, RGS4-Gao reg 104 and GSH bead fluor 22.
`Cc1ccc(C(=O)NCC(=O)Nc2cccc(C(F)(F)F)c2)cc1` gave RGS8-Gao 100, RGS7-Gao 98, Avidin fluor 21, RGS16-Gao HTS 101, RGS4-Gao reg 98 and GSH bead fluor 14.
`CCOC(=O)c1c(NC(=O)N/N=C/c2ccccc2OCC)sc(C(C)=O)c1C` gave RGS8-Gao 85, RGS7-Gao 90, Avidin fluor 5, RGS16-Gao HTS 27, RGS4-Gao reg 90 and GSH bead fluor 447*.
`O=C(c1ccc(F)cc1)C(CCCCCC(CN1CCOCC1)C(=O)c1ccc(F)cc1)CN1CCOCC1` (stereo unspecified) gave RGS8-Gao 100, RGS7-Gao 140, Avidin fluor 185*, RGS16-Gao HTS 89, RGS4-Gao reg 108 and GSH bead fluor 21.
O=C(NCc1ccco1)c1ccc(-c2cccc(Cl)c2)o1 was read as RGS8-Gao 89, RGS7-Gao 95, Avidin fluor 5, RGS16-Gao HTS 56, RGS4-Gao reg 97 and GSH bead fluor 26.
`O=C(CSc1nnc(CNc2ccccc2)o1)N1CCc2ccccc21` gave RGS8-Gao 98, RGS7-Gao 100, Avidin fluor 6, RGS16-Gao HTS 102, RGS4-Gao reg 97 and GSH bead fluor 15.
Screening CC(C)=CCC(C)(C)C1OCCN1C(=O)Nc1ccccc1 (stereo unspecified) returned RGS8-Gao 101, RGS7-Gao 103, Avidin fluor 8, RGS16-Gao HTS 109, RGS4-Gao reg 102 and GSH bead fluor 258*.
For CC1Cc2ccccc2N1C(=O)CCS(=O)(=O)c1cccs1 (stereo unspecified) the results were RGS8-Gao 148*[activator], RGS7-Gao 322*[activator], Avidin fluor 125*, RGS16-Gao HTS 634, RGS4-Gao reg 222*[activator] and GSH bead fluor 150*.
For NS(=O)(=O)c1ccc(NC(=O)N[C@@H](Cc2ccccc2)C(=O)O)cc1 the results were RGS8-Gao 103, RGS7-Gao 102, Avidin fluor 6, RGS16-Gao HTS 101, RGS4-Gao reg 102 and GSH bead fluor 61.
Screening Cc1cc(C(=O)CSc2nnc(-c3cccnc3)n2-c2ccccc2F)c(C)n1CC1CCCO1 (stereo unspecified) returned RGS8-Gao 98, RGS7-Gao 96, Avidin fluor 5, RGS16-Gao HTS 97, RGS4-Gao reg 97 and GSH bead fluor 42.
`COc1ccc2c(c1OC)C(=O)N1N=C(c3ccc(F)cc3)CC21` (stereo unspecified) gave RGS8-Gao 101, RGS7-Gao 99, Avidin fluor 10, RGS16-Gao HTS 98, RGS4-Gao reg 97 and GSH bead fluor 17.
`CC1=NN(C(C#N)c2ccc([N+](=O)[O-])cc2)C(C)(C)C1` (stereo unspecified) gave RGS8-Gao 106, RGS7-Gao inconclusive, Avidin fluor 8, RGS16-Gao HTS 122 and RGS4-Gao reg 108.
For Cc1oc2c(O)c(O)ccc2c(=O)c1-c1ccccc1 the results were RGS8-Gao 94, RGS7-Gao inconclusive, Avidin fluor 8, RGS16-Gao HTS 89 and RGS4-Gao reg 92.
`CC(C)NC(=O)COC(=O)c1ccc(Oc2ccccc2)cc1` gave RGS8-Gao 109, RGS7-Gao 104, Avidin fluor 9, RGS16-Gao HTS 109, RGS4-Gao reg 104 and GSH bead fluor 265*.
Screening C/C(=N\NC(=O)CSc1nc2ccccc2s1)c1ccco1 returned RGS8-Gao 99, RGS7-Gao 112, Avidin fluor 29, RGS16-Gao HTS 115, RGS4-Gao reg 121 and GSH bead fluor 408*.
`O=C(CSc1nc(-c2ccc(F)cc2)cc(C(F)(F)F)n1)Nc1ccc2c(c1)OCO2` gave RGS8-Gao 101, RGS7-Gao 103, Avidin fluor 14, RGS16-Gao HTS 94, RGS4-Gao reg 94 and GSH bead fluor 16.
Screening COc1cccc2sc(NC(=O)c3ccc(Br)s3)nc12 returned RGS8-Gao 91, RGS7-Gao 87, Avidin fluor 7, RGS16-Gao HTS 92, RGS4-Gao reg 87 and GSH bead fluor 265*.
Screening N#C/C(=C\c1ccc(N2CCCCC2)o1)C(N)=O returned RGS8-Gao 104, RGS7-Gao 103, Avidin fluor 11, RGS16-Gao HTS 101, RGS4-Gao reg 104 and GSH bead fluor 18.
Screening COCCCNC(=O)c1ccc(CS(=O)(=O)c2ccc(OC)cc2)o1 returned RGS8-Gao 102, RGS7-Gao 101, Avidin fluor 24, RGS16-Gao HTS 101, RGS4-Gao reg 100 and GSH bead fluor 14.
Screening Cc1nnc(SCC(=O)N2CCN(c3ccccc3)CC2)n(N)c1=O returned RGS8-Gao 100, RGS7-Gao 98, Avidin fluor 6, RGS16-Gao HTS 101, RGS4-Gao reg 103 and GSH bead fluor 19.
For CSc1nc2ccc(NS(=O)(=O)c3ccc4c(c3)OCCO4)cc2s1 the results were RGS8-Gao 92, RGS7-Gao 103, Avidin fluor 4, RGS16-Gao HTS 65, RGS4-Gao reg 103 and GSH bead fluor 262*.
For CC1(C)COC(c2cccc(C3=NC(C)(C)CO3)n2)=N1 the results were RGS8-Gao 99, RGS7-Gao 98, Avidin fluor 2, RGS16-Gao HTS 92, RGS4-Gao reg 96 and GSH bead fluor 6.
CCOCc1nnc(NC(=O)C2c3ccccc3Oc3ccccc32)s1 was read as RGS8-Gao 97, RGS7-Gao 95, Avidin fluor 9, RGS16-Gao HTS 97, RGS4-Gao reg 97 and GSH bead fluor 19.
`CCCCN(CC)Cc1ccc(CNC(=O)Nc2ccc(OCC)cc2)o1` gave RGS8-Gao 101, RGS7-Gao 133, Avidin fluor 87*, RGS16-Gao HTS 106, RGS4-Gao reg 113 and GSH bead fluor 34.
Screening CCCOc1ccccc1/C=C(\C#N)C(=O)Nc1cccnc1 returned RGS8-Gao 105, RGS7-Gao inconclusive, Avidin fluor 2, RGS16-Gao HTS 109 and RGS4-Gao reg 106.
For Cc1ccsc1C(=O)OCC(=O)NCc1ccc2c(c1)OCO2 the results were RGS8-Gao 103, RGS7-Gao 104, Avidin fluor 7, RGS16-Gao HTS 105, RGS4-Gao reg 103 and GSH bead fluor 261*.
